IL-1B inflam inh – inflammasome signaling inhibition, IL-1 beta readout; THP-1 LPS/ATP IL-1B secretion, AlphaLISA, 16 h; hits give low values; activity change, % at 57.5 µM; actives 4.7% (n = 360,000); AID 743279; in the data active = activity change below about -50%; inconclusive = mostly about -30% to -49%
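Secreted IL-1B measured by AlphaLISA bead assay after 16 h compound exposure of THP-1 cells; compounds (final up to 57.5 uM) added 1 h before LPS (250 ng/mL) and ATP (1.25 mM) stimulation; lower signal means less secretion.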
HepG2 viability – counter-screen for TGF-b inhibitors: cytotoxicity in HepG2 cells. HepG2 CAGA-GFP viability, ATP luminescence, 18 h. Potency, µM (highest dose often 46.1 µM), hits mostly cytotoxic. actives 0.76% (n = 410,000)
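HepG2 CAGA-GFP cells (1000/well, DMEM with 1% FBS) received compound, then TGF-beta at 500 pg/mL final, and were incubated 18 hours at 37 degrees C. Viability was read by CellTiter-Glo luminescence. Media-only wells were set as complete cell-killing and DMSO as no toxicity.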
TDP1 inh – inhibitors of human tyrosyl-DNA phosphodiesterase TDP1; Q9NUW8; recombinant TDP1, AlphaScreen DNA substrate cleavage; Potency, µM (top dose mostly 130 µM), usual class: inhibitors; actives 0.28% (n = 350,000); AID 485290; note: nearly all actives have a fitted effect of over 40% in size
Target sequence (Q9NUW8 whole entry, looked up): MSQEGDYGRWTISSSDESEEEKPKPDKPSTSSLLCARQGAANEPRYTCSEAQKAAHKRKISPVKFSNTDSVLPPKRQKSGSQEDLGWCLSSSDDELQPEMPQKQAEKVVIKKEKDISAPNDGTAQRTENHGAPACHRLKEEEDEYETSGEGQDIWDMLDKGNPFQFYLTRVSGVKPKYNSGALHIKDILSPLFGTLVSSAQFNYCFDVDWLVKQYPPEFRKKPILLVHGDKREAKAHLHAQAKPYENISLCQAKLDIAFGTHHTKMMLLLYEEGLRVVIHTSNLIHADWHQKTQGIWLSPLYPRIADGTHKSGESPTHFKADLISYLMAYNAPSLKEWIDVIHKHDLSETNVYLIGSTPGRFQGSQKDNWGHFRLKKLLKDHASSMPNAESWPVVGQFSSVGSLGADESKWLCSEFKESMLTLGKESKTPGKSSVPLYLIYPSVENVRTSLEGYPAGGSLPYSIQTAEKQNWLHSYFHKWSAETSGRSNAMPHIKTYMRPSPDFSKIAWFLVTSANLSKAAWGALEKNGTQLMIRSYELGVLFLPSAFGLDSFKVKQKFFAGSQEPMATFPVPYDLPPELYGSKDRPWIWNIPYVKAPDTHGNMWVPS
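Compounds were preincubated with Tdp1 (1 nM final) for 15 min at room temperature before substrate (15 nM final) started a 5 min reaction; beads (10 ug/ml final) were then added for 10 min before AlphaScreen detection.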
TDP1 cell CPT – DT40-hTDP1 cell growth loss with CPT; chicken DT40 Tdp1-/-;hTDP1 cells + 20 nM CPT, ATP luminescence, 48 h; AID 686979; actives 12% (n = 420,000); Potency, µM (top dose mostly 46.2 µM), actives largely listed as inhibitors; note: nearly all actives have a fitted effect of over 55% in size
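Cell growth measured by CellTiter-Glo luminescence after a minimum 48 h, 37 C compound exposure with 20 nM CPT in Tdp1-knockout DT40 cells stably expressing hTDP1, seeded 400/well; qHTS titration format.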
TGFb SMAD3 inh – inhibitors of TGF-b signaling; HepG2 CAGA-GFP TGF-b/SMAD3 reporter, GFP fluorescence, 18 h; TGF-beta stimulated, 500 pg/mL final; Potency, µM (series often up to 46.1 µM), most hits filed as inhibitors; actives 1.2% (n = 410,000); AID 588855; note: nearly all actives have a fitted effect of over 65% in size
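HEPG2 CAGA-GFP cells (1000/well, DMEM with 1% FBS) were pre-incubated 2 h at 37 degrees C, given compound by pin tool, then stimulated with TGF-beta at 500 pg/mL final for 18 h before per-cell GFP fluorescence imaging.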
TDP1 cell noCPT – qHTS for Inhibitors of human tyrosyl-DNA phosphodiesterase 1 (TDP1): qHTS in cells in absence of CPT; AID 686978, 2013; Potency, µM (doses to about 46.2 µM), usual class: inhibitors; DT40 Tdp1-/- hTDP1 cells, no CPT, ATP luminescence, 48 h; actives 15% (n = 420,000); note: nearly all actives have a fitted effect of over 55% in size
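No-CPT arm: Tdp1-/-;hTDP1 DT40 cells (400/well) plus compounds, incubated ≥48 hr at 37 °C. Readout CellTiter-Glo luminescence.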
Each line names hits and unclear results; the compound was inactive in the other large screens. Sampled rows, rich in hits. Any-hit rate of the full collection: about 19%. Unless noted, calls come from the whole dose curve; as a rule, active = well fitted curve in the direction sought with a large enough effect; inconclusive = small, poorly fitted or top-dose-only effect, or another doubt; inactive = no such curve, though single readings can be large; an effect the other way counts as inactive or inconclusive.

COc1ccccc1CNCC(=O)Nc1cc(S(=O)(=O)N2CCOCC2)ccc1Cl	TDP1 cell CPT inconclusive, TDP1 cell noCPT 16µM
O=C(COc1ccc(-c2ccccc2)cc1)Nc1cccnc1	TDP1 cell CPT 18µM, TDP1 cell noCPT 21µM
CCOc1ccc(NC(=O)CSC2=Nc3ccccc3C3=NC(CC(=O)NCc4cccs4)C(=O)N23)cc1 (stereo not drawn)	TDP1 cell CPT inconclusive, TDP1 cell noCPT inconclusive (no result: IL-1B inflam inh)
NC(=O)CCC(=O)N1CCCC(C(=O)c2ccc(C(F)(F)F)cc2)C1 (stereo not drawn)	none (no result: TDP1 inh)
Cc1ccn2c(Nc3ccccc3C)c(-c3ccccc3)nc2c1	HepG2 viability 13µM, TDP1 cell CPT 21µM, TDP1 cell noCPT inconclusive (no result: IL-1B inflam inh)
CCCN(C(=O)c1cn(CC(C)C)c(=O)c2cc(OC)c(OC)cc12)c1cccc(C)c1	TDP1 cell CPT 13µM, TGFb SMAD3 inh inconclusive, TDP1 cell noCPT 15µM (no result: IL-1B inflam inh)
O=C(CNC(=S)N(CCCN1CCOCC1)Cc1cccs1)N1CCCCCC1	none
N#C/C(=C(/O)COC(=O)c1ccc(O)cc1)c1nc2ccccc2[nH]1	none (no result: TDP1 inh)
C[C@]12c3[nH]c4ccccc4c3CCN1C(=O)C(CC(=O)NCc1cccc(C(F)(F)F)c1)C[C@@H]2C(=O)N1CCCCC1 (stereo partly drawn)	IL-1B inflam inh -65.7, TDP1 cell CPT 20.6µM, TGFb SMAD3 inh 11.2µM, TDP1 cell noCPT 14.6µM
CN(Cc1ccccc1)C(=O)c1cccc(NC(=O)Cc2ccc(NC(=O)C3CCN(C(=O)C4CCCCC4)CC3)cc2)c1	none (no result: TDP1 inh)
O=C(O)c1ccc(N/N=C/c2cn(Cc3ccccc3F)c3ccccc23)cc1	TGFb SMAD3 inh 11.2µM
C/C(=N\N1C(=O)c2ccccc2NC1c1ccco1)c1ccccc1O (stereo not drawn)	TGFb SMAD3 inh inconclusive, TDP1 cell noCPT 11.6µM
CCOc1ccc(-c2cc(C(=O)N3CCCC3)c3ccccc3n2)cc1	TDP1 cell CPT inconclusive, TDP1 cell noCPT 23µM
Nc1ncnc2c1ncn2[C@@H]1O[C@H](CO)C[C@H]1O	TDP1 cell CPT 8.2µM, TDP1 cell noCPT 7.3µM (no result: TDP1 inh)
COc1ccc(Oc2ncc3ncc(=O)n(Cc4cccs4)c3n2)cc1	TDP1 cell CPT inconclusive, TDP1 cell noCPT 23µM (no result: IL-1B inflam inh, HepG2 viability, TDP1 inh, TGFb SMAD3 inh)
CCC(C(=O)OCC(=O)Nc1ccc(F)cc1)c1ccccc1 (stereo not drawn)	none
CCC(=O)c1ccc(OCCSc2ncccn2)cc1	TDP1 cell CPT inconclusive, TDP1 cell noCPT 18µM
FC(F)(F)c1cc(NC(=S)Nc2ccc3ccccc3c2)cc(C(F)(F)F)c1	none (no result: IL-1B inflam inh, HepG2 viability, TDP1 cell CPT, TGFb SMAD3 inh, TDP1 cell noCPT)
COc1cc(=O)[nH]c(SCC(=O)Nc2nc3c(s2)CCCC3)n1	TDP1 cell CPT 23µM, TGFb SMAD3 inh inconclusive, TDP1 cell noCPT inconclusive
Cc1cc(C)n2nc(CC(=O)NNC(=O)c3ccccc3Cl)nc2n1	none
Cc1cc(C)cc(NS(=O)(=O)c2ccc3[nH]c(=O)ccc3c2)c1	TDP1 cell CPT inconclusive, TDP1 cell noCPT inconclusive (no result: TDP1 inh)
c1ccc(SCCSc2ccccc2)cc1	none (no result: IL-1B inflam inh, HepG2 viability, TDP1 cell CPT, TGFb SMAD3 inh, TDP1 cell noCPT)
Cc1ccc(C(=O)C2C(=O)c3ccccc3C2=O)cc1	TDP1 cell CPT inconclusive
CN(C)c1ccc(NC(=O)Cn2cc(S(=O)(=O)Cc3ccccc3Cl)c3ccccc32)cc1	TDP1 cell CPT inconclusive, TDP1 cell noCPT 8.2µM (no result: IL-1B inflam inh, TGFb SMAD3 inh)
Cc1ccn2c(Nc3ccccc3C)c(-c3cccnc3)nc2c1	TDP1 cell CPT 16µM, TDP1 cell noCPT inconclusive
